Screening data: PubChem, several laboratories
Shown are actives, neighbours in structure and some others; about 3.7% of the full set was active somewhere.
tim10-1 inh – growth inhibitors of tim10-1 mutant yeast, primary screen, luminescence, uHTS | S. cerevisiae tim10-1 ts strain growth, BacTiter-Glo, 24 h | inhibition, % at 20 µM | actives 2.2% (n = 330,000) | AID 463190, 2010;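 active = inhibition of at least 40%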;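 note: mutant grown at 25 °C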
TIM10 inh – growth inhibitors of isogenic TIM10 control yeast, primary screen, counter-screen for tim10-1 yeast inhibitor project, luminescence, uHTS; S. cerevisiae TIM10 strain growth, BacTiter-Glo luminescence, 24 h; inhibition, % at 10 µM; actives 1.4% (n = 330,000);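 active = inhibition of 40% or more at the single tested concentration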;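 note: wild-type TIM10 isogenic control strain grown at permissive 25 °C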
tim23-1 inh – growth inhibitors of tim23-1 mutant yeast, primary screen, luminescence, uHTS; actives 1.3% (n = 330,000); inhibition, % at 20 µM; S. cerevisiae tim23-1 growth, BacTiter-Glo luminescence, 24 h; AID 463212, 2010;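 active = growth inhibition of the mutant yeast at or above 50%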;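 note: temperature-sensitive mutant grown at 25 °C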
PfHsp90 set2 – growth inhibition of PfHsp90-expressing yeast, primary screen, antimalarial PfHsp90 inhibitor project, S. cerevisiae, BacTiter-Glo luminescence, single point, set 2. BacTiter-Glo ATP, 48 h; yeast lacking PDR1 and PDR3 efflux regulators. inhibition, % at 9.4 µM. actives 0.32% (n = 310,000). AID 504621, 2011;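 active = every replicate shows inhibition above about 80%, whatever the replicate mean, limit read from the data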
NLRP3 yeast inh – NALP3 inflammasome inhibitors in reconstituted yeast, primary screen, luminescence, uHTS; Yeast reconstituted NLRP3/ASC/caspase-1, beta-gal luminescence, 24 h; actives 0.39% (n = 330,000); inhibition, % at 10 µM; AID 2825, 2010;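 active = inhibition of 50% or more; inactive = inhibition below 50%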
tim10-1 conf – growth inhibitors of tim10-1 mutant yeast, confirmation, single concentration, luminescence, S. cerevisiae. shares compounds with tim10-1 inh. S. cerevisiae tim10-1 ts strain growth, BacTiter-Glo, 24 h. inhibition, % at 20 µM. actives 56% (n = 7,400);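 active = inhibition of yeast growth at or above a set limit in either of two repeat tests at 20 µM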;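 note: tim10-1 mutant grown at permissive 25 °C to find synthetic lethal compounds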
Each line names hits and unclear results; the compound was inactive in the other large screens (follow-up assays come after a bar, where shown).

COc1ccc(C(=S)NCS(=O)(=O)c2ccc(C)cc2)cc1	tim10-1 inh 40 | tim10-1 conf inactive
O=C(O)CCCCCNS(=O)(=O)c1ccc2c(c1)OCCO2	none
COCc1cc(C)nc(N/N=C/c2ccc(-c3ccc(Cl)cc3[N+](=O)[O-])o2)c1C#N	none (no result: tim10-1 inh, TIM10 inh, tim23-1 inh, NLRP3 yeast inh)
CCCCN1CC(=O)N2Cc3[nH]c4ccccc4c3C[C@H]2C1=O	none
COc1ccc(C(=O)NCCc2nc3cc([N+](=O)[O-])ccc3n2C)cc1	tim10-1 inh 55 | tim10-1 conf 38
CCOc1ccccc1N1CCN(C(=O)c2ccccc2)CC1	none (no result: PfHsp90 set2)
O=S(=O)(CCN1CCN(C(c2ccccc2)c2ccccc2)CC1)C(F)(F)F	tim10-1 inh 41 | tim10-1 conf 33
O=C(c1ccc(CSc2ccccc2)cc1)N1CCN(c2ccccc2)CC1	tim10-1 inh 45.4 | tim10-1 conf 40.4
CCCNC(=O)C12CCC(C)(c3nc4cc(C)c(C)cc4nc31)C2(C)C (stereo unspecified)	tim10-1 inh 42 | tim10-1 conf inactive
COc1ccc(-c2[nH]ncc2-c2ccc3c(c2)OCCO3)c(O)c1	tim10-1 inh 40.4 (no result: PfHsp90 set2) | tim10-1 conf inactive
Cc1ccc(C(=O)ONc2ccc(N=NC(=O)c3ccccc3O)cc2)cc1	tim10-1 inh 43.4 | tim10-1 conf inactive
CCc1ccc(NC(=O)CSCc2ccc(C(=O)O)cc2)cc1	none
Cc1cc(C(C)(C)C)ccc1OCCCCN1CCCC1	none
CCC1CN(C(=O)NCc2ccc(F)cc2)c2cc(C)ccc2O1 (stereo unspecified)	tim10-1 inh 41.3 | tim10-1 conf inactive
COc1ccccc1C(CNC(=O)CNC(=O)c1ccc(C)c(C)c1)N1CCCC1 (stereo unspecified)	none
CCCN(CCC)S(=O)(=O)c1cc(Br)cc2c1N(C(=O)CC)CC2	tim10-1 inh 46.2 (no result: PfHsp90 set2) | tim10-1 conf 34.1
Cc1c(O)cc2n(c1=O)-c1ccc(Cl)cc1C2(C)C	none
CCC/C=N/NC(=O)c1[nH]c2c([N+](=O)[O-])cccc2c1C	tim10-1 inh 41 | tim10-1 conf inactive
O=[N+]([O-])c1ccc(Cl)c(C2Nc3cccc4cccc(c34)N2)c1	none
O=C(/C=C\c1ccc(-c2ccccc2)o1)c1ccccc1	tim10-1 inh 48 | tim10-1 conf 48
S=C(N/N=C/c1cccc2ccccc12)Nc1cccc(Cl)c1	tim10-1 inh 43.1 | tim10-1 conf 36.9
CCCCNc1ncnc2c1cnn2Cc1ccc(Cl)cc1	tim10-1 inh 40.0 | tim10-1 conf inactive
CC(C)c1ccc(S(=O)(=O)N2CCN(C(=O)CCNC(=O)Nc3ccccc3)CC2)cc1	none
O=C(NC12CC3CC(CC(C3)C1)C2)c1ccc(-c2ccc(Cl)cc2)o1	none
O=C(CC(C(=O)N1CCc2ccccc21)n1ccnc1)N1CCc2ccccc2C1 (stereo unspecified)	tim10-1 inh 40 (no result: PfHsp90 set2) | tim10-1 conf 35
COc1ccc(Cl)cc1NC(=S)NCCSc1ccc(C)cc1	tim10-1 inh 49 | tim10-1 conf 40
COc1ccccc1C=NNC(=O)C(=O)NN=Cc1ccccc1OC	none (no result: tim10-1 inh, TIM10 inh, tim23-1 inh, NLRP3 yeast inh)
Cc1c(/C=C/C(=O)c2ccccc2)cnn1C	none
O=C(c1ccccc1NS(=O)(=O)c1cccc([N+](=O)[O-])c1)N1CCOCC1	none
CN(C(=O)c1ccc(S(=O)(=O)N2CCCCC2)cc1)C1CCS(=O)(=O)C1 (stereo unspecified)	none (no result: PfHsp90 set2)
COc1ccc(/C=C(\C#N)C(=O)N=CN(C)C)cc1	none
Cc1ccccc1SCC(=O)Nc1cccc(C#N)c1	tim10-1 inh 44 | tim10-1 conf inactive
CCn1c(-c2cc(-c3cccc(OC)c3)nc3ccccc23)n[nH]c1=S	tim10-1 inh 43 (no result: PfHsp90 set2) | tim10-1 conf inactive
Cc1ccc(CN(Cc2ccco2)C(=S)Nc2ccccc2C)cc1	tim10-1 inh 42.2 | tim10-1 conf inactive
O=S(=O)(CCSc1nc2ccccc2o1)c1nc2ccccc2s1	none
CCOC(=O)c1ccc(NC(=O)c2sc3nc4n(c(=O)c3c2C)CCC4)cc1	tim10-1 inh 48 | tim10-1 conf inactive
CCCN1C(=O)/C(=N\OCC(=O)Nc2ccc(C(C)C)cc2)c2ccccc21	tim10-1 inh 47.8 | tim10-1 conf 37.7
COc1ccccc1N1CCN(C(=O)c2ccc(C(C)(C)C)cc2)CC1	tim10-1 inh 49.6 | tim10-1 conf inactive
O=C1[C@H]2[C@@H](C3CC3)N3C(=O)CN(CC4CC4)C(=O)[C@@]3(Cc3ccccc3)[C@H]2C(=O)N1c1ccccc1	none
O=C1N/C(=C/c2ccc(Br)s2)C(=O)N1c1ccccc1	tim10-1 inh 45.6 | tim10-1 conf inactive
COc1ccc(CCNC(=O)CCc2nc3sc4c(c3c(=O)[nH]2)CCCC4)cc1	tim10-1 inh 97.5 | tim10-1 conf inactive
CCOc1ccc(C(OC(=O)c2ccco2)C(=O)NCc2ccc(C)cc2)cc1 (stereo unspecified)	tim10-1 inh 42.7 | tim10-1 conf inactive
COc1ccc2c(c1)/C(=N/OC(=O)c1cccs1)CCC2	tim10-1 inh 52 | tim10-1 conf 41
CCOc1ccc(C(NC(=O)CC)c2c(O)ccc3ccccc23)cc1 (stereo unspecified)	none
COc1ccccc1N1CCN(C(=O)c2c(C)cc(=O)oc2C)CC1	none
O=C(O/N=C1/CCCc2occc21)c1ccccc1	none
CCCCn1c(N)c(N(CCOC)C(=O)CCNC(=O)c2ccc(Br)cc2)c(=O)[nH]c1=O	none (no result: PfHsp90 set2)
CC(NC(=O)c1cc([N+](=O)[O-])cc([N+](=O)[O-])c1)C1CC2CCC1C2 (stereo unspecified)	none
O=C(O)c1ccc(N/N=C/c2c[nH]c3ccccc23)cc1	none
COc1ccc(-n2nc3c(c2NC(=O)COc2ccccc2F)CS(=O)(=O)C3)cc1	none
S=c1[nH]nc(-c2ccco2)n1/N=C/c1cccc(Cl)c1Cl	tim10-1 inh 41.3 | tim10-1 conf 33.4
CC(Oc1ccccc1)C(=O)N1CCC2(CC1)Oc1ccc(Cl)cc1C(=O)C21CC(c2ccccc2)=NO1 (stereo unspecified)	none (no result: PfHsp90 set2)
CCc1cccc(C)c1NC(=O)c1cc(-c2ccncc2)nc2ccccc12	tim10-1 inh 41.9 | tim10-1 conf inactive
COc1ccc(-c2cc(-c3ccccc3)nc(SCC(=O)Nc3nccs3)c2C#N)cc1	none
S=C(Nc1ccc(Oc2ccccc2)cc1)NC1CCCCCC1	none (no result: tim10-1 inh, TIM10 inh, tim23-1 inh, NLRP3 yeast inh)
CCCCNc1nc(CC)c2c(c1C#N)CCCC2	none
Cc1nc(SCc2nc3ccc(Br)cc3[nH]2)c2oc3ccccc3c2n1	none
